Assay outcomes: PubChem, National Center for Advancing Translational Sciences (NCATS)
Compounds with a hit are over-represented: about 9.2% of the library has one in this group of screens.
FLuc counter = inhibits or activates purified firefly luciferase, miR-21 counter-screen | P08659 | purified FLuc, Km substrates, luminescence inhibition | Potency, µM (doses to about 57.5 µM), without a hit: at the highest dose activity change, negative = inhibition, actives largely listed as inhibitors | actives 6.9% (n = 360,000) | AID 588342;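 note: plate controls were vehicle for no effect and reference inhibitor for full effect; nearly all actives have a fitted effect of over 55% in size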
Target sequence (P08659 whole entry, looked up): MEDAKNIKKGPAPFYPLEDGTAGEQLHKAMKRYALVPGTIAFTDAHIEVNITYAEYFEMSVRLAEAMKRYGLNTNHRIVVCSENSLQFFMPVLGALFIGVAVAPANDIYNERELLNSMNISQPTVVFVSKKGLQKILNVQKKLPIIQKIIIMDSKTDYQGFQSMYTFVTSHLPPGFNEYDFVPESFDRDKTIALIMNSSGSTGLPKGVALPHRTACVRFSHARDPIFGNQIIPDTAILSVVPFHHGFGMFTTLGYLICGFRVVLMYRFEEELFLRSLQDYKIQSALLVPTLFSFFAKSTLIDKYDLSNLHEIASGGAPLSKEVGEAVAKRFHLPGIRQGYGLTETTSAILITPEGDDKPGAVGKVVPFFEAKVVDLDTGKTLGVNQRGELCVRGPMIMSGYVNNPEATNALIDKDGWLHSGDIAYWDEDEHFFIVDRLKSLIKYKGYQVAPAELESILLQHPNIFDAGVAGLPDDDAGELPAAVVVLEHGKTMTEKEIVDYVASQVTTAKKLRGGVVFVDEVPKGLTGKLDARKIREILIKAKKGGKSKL
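Purified P. pyralis luciferase (10nM final) with 10uM D-luciferin and 10uM ATP (Km levels) in 50mM Tris acetate pH 7.5, 10mM Mg acetate, 0.01% Tween-20, 0.05% BSA; qHTS 6-point titration, ~60 µM downward; luminescence read.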
ELG1 DNA repair = blocks ELG1-dependent DNA repair in HEK293T cells; HEK293T ELG1-luciferase reporter, luminescence, 16 h; DNA damage induced by 5-fluorouridine; Potency, µM (series often up to 46.1 µM), for inactives: at the highest dose activity change, negative = inhibition, hits mostly inhibitors; actives 2.3% (n = 330,000); note: % is set by controls: 0 for no effect and ±100 for the full control effect; nearly all actives have a fitted effect of over 55% in size
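In this reporter screen, reduction of luminescence relative to DMSO vehicle indicated activity. Compounds and 5-fluorouridine were added together to 2,000 cells per well, incubated for 16 hr at 37 °C, then developed with ONE-Glo.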
ELG1 genotox = inducers of genotoxicity in HEK293T ELG1-luciferase cells; HEK293T ELG1-luciferase reporter, luminescence, 16 h; Potency, µM (highest dose often 46 µM), inactives show top-dose activity change, positive = activation, usual class: activators; actives 1.3% (n = 330,000); note: % of control where 0% means no effect; nearly all actives have a fitted effect of over 60% in size
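DMSO vehicle served as control against compound-treated ELG1-luciferase HEK293T cells; exposure lasted 16 hr at 37 °C and 5% CO2, followed by ONE-Glo luminescence detection after 30 min.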
SMN2 splice up = SMN2 splice variant enhancement; HEK293 SMN2-luciferase splicing reporter, luminescence, 30-36 h; Potency, µM (series often up to 46.1 µM), without a hit: at the top dose activity change, positive = activation, most hits filed as activators; actives 2.8% (n = 210,000); note: % of control where 0% means no effect; nearly all actives have a fitted effect of over 55% in size
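qHTS luciferase splicing reporter: luminescence rises when SMN2 exon 7 is included in transfected HEK293 cells. Compound exposure lasted 30-36 h at 37C, with 4.5 mM final sodium butyrate as control, followed by a ONE-Glo read.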
Rab9 promoter act = Rab9 promoter activation. Potency, µM (highest dose often 9.22 µM), for inactives: at the top dose activation, negative = inhibition, actives largely listed as activators. actives 2.8% (n = 320,000). Huh7 Rab9 promoter-luciferase reporter, luminescence, 24 h. AID 485297; note: % of control where 0% means no effect; nearly all actives have a fitted effect of over 60% in size
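Huh7 cells stably carrying Rab9 promoter–luciferase reporter, plated 1500 cells/well, compound added after 2 h and incubated 24 h at 37 °C; luciferase luminescence then read after 10 min with detection reagent.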
NPC1 prom act = activates the NPC1 promoter | Potency, µM (top dose mostly 9.22 µM), without a hit: at the top dose activation, usual class: activators | AID 485313 | Huh7 NPC1 promoter luciferase reporter, 24 h | actives 2.4% (n = 320,000); note: % of control where 0% means no effect; nearly all actives have a fitted effect of over 60% in size
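Luminescence from an NPC1 promoter-driven luciferase reporter in stably transfected Huh7 cells was measured after 24 h compound treatment at 37 °C, followed by 10 min ambient incubation with luciferase detection reagent.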
* marks the source's active call; other numbers are inactive results; ? = inconclusive; · = no result shown; [ ] = remark or other dose. Calls come from the whole dose curve; as a rule, active = well fitted curve in the direction sought with a large enough effect; inconclusive = small, poorly fitted or top-dose-only effect, or another doubt; inactive = no such curve, though single readings can be large; an effect the other way counts as inactive or inconclusive. Potency is the fitted concentration of half-maximal effect.

SMILES	FLuc counter	ELG1 DNA repair	ELG1 genotox	SMN2 splice up	Rab9 promoter act	NPC1 prom act
Cc1cc(=O)[nH]c(SCC(=O)Nc2nnc(SCc3ccccc3)s2)n1	13.5µM*	-2.3%	-6.6%	-25.7%	-0.7%	-6.1%
O=C(c1cnn2c(C(F)F)cc(-c3ccccc3)nc12)N1CCc2ccccc2C1	-4.5%	?	-2.0%	·	-8.3%	-5.6%
CC(C)(C)c1ccc(C(=O)c2cn[nH]c2-c2ccccc2O)cc1	10.7µM*	?	12.4%	·	?	?
O=C(OCC1CC(c2ccccn2)=NO1)c1ccc(Br)cc1 (stereo unspecified)	16.9µM*	?	12.8%	-5.4%	9.0%	11.8%
Cc1ccc(C#CC(C)(O)C(C)(C)C)cn1 (stereo unspecified)	-6.4%	7.6%	1.3%	·	-6.1%	2.2%
C(=N\Nc1nc2ccccc2s1)/c1cccs1	0.849µM*	?	?	7.08µM*	1.26µM*	?
CC(C)CNC(=S)NC(=O)c1ccc(F)cc1	30.1µM*	?	?	?	16.9%	21.7%
NC(=O)c1c[nH]c2ccccc12	-10.1%	10.1%	3.0%	-2.0%	-3.4%	-2.4%
CCOCCCn1c(SCC(=O)NCc2ccco2)nc2c(sc3ccccc32)c1=O	-1.7%	16.4µM*	-0.7%	-9.7%	1.4%	5.4%
O=c1c2ccccc2nnn1COc1ccc(Cl)cc1Br	23.9µM*	?	?	?	3.16µM*	?
CCNC(=O)/C=C/c1ccccc1[N+](=O)[O-]	-0.2%	6.1%	-4.1%	8.7%	-2.4%	-2.3%
Cc1sc(N/N=C/c2cccs2)nc1-c1ccccc1	10.7µM*	?	?	-18.8%	?	18.2%
Cc1ccc(-c2cn3c(n2)SCC3)cc1	?	?	-6.8%	11.2µM*	2µM*	2.24µM*
O=C(c1c[nH]c(C(=O)N2CCN(c3ccccc3F)CC2)c1)c1cccc(Cl)c1Cl	3.1%	-17.0%	-13.3%	-52.8%	-13.4%	-25.3%
Cc1ccnc(NC(=O)c2ccc(OCC3CCCO3)cc2)c1 (stereo unspecified)	0.953µM*	?	?	·	0.126µM*	0.282µM*
O=C(COc1cccnc1[N+](=O)[O-])Nc1cc(S(=O)(=O)N2CCCCC2)ccc1Cl	1.7%	-2.1%	7.1%	·	-2.5%	0.6%
C/C(=N\NC(=O)c1ccc(CSc2nncn2C)cc1)c1cccs1	23.9µM*	?	?	12.6µM*	3.55µM*	?
CCCCC(=O)/C=C/n1c(=S)oc2ccccc21	2.39µM*	?	-10.7%	-6.5%[1.84 µM]	-35.2%	-18.6%
CCOC(=O)/C(C#N)=C/c1ccc(-c2ccc(Br)cc2)o1	6.75µM*	·	·	11.9%	·	·
Cn1c(N)c(C(=O)CSc2nnc(Cc3cccs3)n2C2CC2)c(=O)n(C)c1=O	-0.1%	24.2%	1.1%	·	2.1%	-1.9%
CC1CCN(C(=O)Cn2cnc3c(cnn3C(C)(C)C)c2=O)CC1	?	?	?	15.8µM*	3.16µM*	?
Cc1ccc(S(=O)(=O)N2CCN(c3cc4c(cc3[N+](=O)[O-])n(C)c(=O)n4C)CC2)cc1	4.9%	7.31µM*	-20.6%	-42.4%	-15.8%	1.0%
CCOc1ccc(NC(=O)c2cccc(OC(=S)N3CCOCC3)c2)cc1	?	-9.9%	-8.4%	·	-3.7%	-1.7%
Cc1ccc2nc(NC(=O)c3cc(=O)c4cc(Cl)ccc4o3)sc2c1	?	·	·	-2.4%	·	·
CCOC(=O)N1CCC(NC(=O)CCc2nc(-c3ccc(C)cc3)no2)CC1	-9.1%	13µM*	-13.3%	-11.0%	10.6%	5.3%
SMILES	FLuc counter	ELG1 DNA repair	ELG1 genotox	SMN2 splice up	Rab9 promoter act	NPC1 prom act
Cc1ccccc1-c1nnc(-c2ccc(Cl)cc2)o1	6.75µM*	?	16.4µM*	·	3.98µM*	?
Clc1ccc(/C=C\c2nccc3c2[nH]c2ccccc23)cc1	3.79µM*	0.0%	17.4%	10.4%	21.2%	27.3%
Cc1ccc(-c2cc(C(=O)NCCc3ccccc3)c3ccccc3n2)cc1C	8.49µM*	·	·	·	·	·
COc1cccc(/C=C2\SC(=S)N(CCC(=O)NNC(=O)c3ccccc3OC)C2=O)c1	-17.6%	-14.5%	-3.5%	·	-1.0%	5.4%
COc1ccc(-c2nnc(-c3cc(OC)c(OC)c(OC)c3)o2)cc1OC	-2.6%	23.1µM*	-9.6%	?	-0.5%	-4.5%
O=S1(=O)N=C(Nc2nc3c(s2)CCCC3)c2ccccc21	0.849µM*	?	?	3.98µM*	1.41µM*	2.51µM*
C(=N\Nc1ncnc2sc3c(c12)CCC3)/c1cccs1	-19.5%	?	-6.3%	-47.1%	-1.1%	-7.2%
CCOc1cc(/C=N/O)ccc1OCc1ccc([N+](=O)[O-])cc1	?	-21.2%	5.7%	-26.9%	-1.5%	-0.2%
O=[N+]([O-])c1ccc(S(=O)(=O)Nc2ccc(-c3ccc(N4CCOCC4)nn3)cc2)cc1	26.9µM*	?	16.9%	·	21.1%	9.9%
COC(=O)c1cnc(N2CCOCC2)nc1C(F)(F)F	-0.4%	?	2.8%	·	0.0%	-3.2%
CCOc1ccc2oc(=O)cc(CN3CCN(C(=O)c4ccc(Cl)cc4)CC3)c2c1	-9.1%	·	·	-21.5%	·	·
Cc1ccc(NC(=S)NC(=O)C2CCCC2)cc1C	10.7µM*	?	?	·	2.51µM*	3.16µM*
O=[N+]([O-])CC(=Nc1ccc(F)cc1)N/N=C\c1oc(O)c2ccccc12	15.1µM*	29.6%	6.9%	·	29.6%	?
